From PubChem BioAssay (NCI)
The panel holds about 79,000 compounds, 15% with a hit somewhere; the sample as a whole holds those more often. A number with no mark means an inactive call. Calls of active or inactive are those of the source. Cut-off read from the data, not from the text of the source: active = growth inhibition above about 70%; inactive = the rest.

Test: NCI Yeast Anticancer Drug Screen. Data for the mec2-1 strain (AID 157)
Conditions: S. cerevisiae mec2-1 strain, at 50.0 µM, active compounds read high
In short: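 Vehicle-treated cultures served as reference for growth inhibition of compound-exposed mec2-1 yeast.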

Going from `Cn1c(=O)c2c(nc3sc4c(n32)C(=O)c2c(O)ccc(O)c2C4=O)n(C)c1=O` to `Cc1ccc(S(=O)(=O)ON2C(=O)c3cccc4cc([N+](=O)[O-])cc(c34)C2=O)cc1`, the growth inhibition rises from 30.2% to 45%.

Compared with `CCOC(=O)C1=C(Nc2ccc(Cl)cc2Cl)OC/C1=N\NS(=O)(=O)c1ccc(C)cc1`, `Cc1ccc(C)c(NC(=O)c2ccc([N+](=O)[O-])cc2)c1` is higher in growth inhibition: 9.25% for the first, 17.4% for the second.

Compared with `NC(=O)C12CC3CC(CC(Br)(C3)C1)C2`, `O=C(O)C1CCCC2C(O)CCC(O)C12` (stereo not given) is lower in growth inhibition: -6.85% for the first, -15.4% for the second.

Going from `CON(C)CCOC(=O)c1ccc([N+](=O)[O-])cc1` to `CC(C)CCC(C)(C)COC(=O)c1ccc([N+](=O)[O-])cc1` (tested in a mixture with another compound), the growth inhibition rises from 4.15% to 15.1%.

Going from `COc1cc(NCC2COc3c(ccc(OC)c3OC)C2=O)c([N+](=O)[O-])cc1OC` (stereo not given) to `COc1cc(Nc2nc3ccccc3nc2-c2cccs2)cc(OC)c1OC`, the growth inhibition falls from 20.2% to 14%.

Compared with `CCCCCCCSc1nc2ccc(N=Cc3ccccc3O)cc2s1`, `O=C(N/N=C/c1ccc(Cl)cc1Cl)c1ccccc1` is higher in growth inhibition: -5.9% for the first, -1.65% for the second.

Compared with `CCCOC(=O)C(O)Cc1ccccc1` (stereo not given), `O=C(CSc1nnc(Cc2ccccc2)o1)Nc1cccc([N+](=O)[O-])c1` is lower in growth inhibition: 18.2% for the first, 5.1% for the second.

Going from `CN(C)c1ccc(C(c2cc3c(cc2O)OCO3)N2CCN(C(c3ccc(N(C)C)cc3)c3cc4c(cc3O)OCO4)CC2)cc1` (stereo not given) to `O=C(OCCN1CCOCC1)C1C[C@@H](O)CN1C(=O)c1ccc2c(c1)OCO2` (stereo not given in full), the growth inhibition falls from 31.4% to -5.85%.

Going from `C[n+]1ccc(/C=C/c2c[nH]c3ccccc23)cc1` to `Cc1cccc[n+]1CC(=O)c1ccc(Cl)cc1`, the growth inhibition falls from 10.8% to 3.25%.

Compared with `CC(C)(C)[N+](=O)[O-]`, `CCC(CC)=NNc1ccc([N+](=O)[O-])cc1[N+](=O)[O-]` is higher in growth inhibition: -27.1% for the first, -11.4% for the second.

First: CCOc1c(N=Nc2ccc(Cl)cc2)c(C)nn1C(N)=S
Second: CCn1c2ccccc2c2ccc(N=Nc3ccccc3)cc21
The growth inhibition of the first is higher: 16.2% for the first, 12.6% for the second.

First: C=CCCC1CC(OCC)OC(CCC=C)O1 (stereo not given)
Second: CCS(=O)CCO (stereo not given)
The growth inhibition of the first is higher: 1.15% for the first, -20.4% for the second.

Going from `O=c1oc(=O)c2ccccc2c2ccccc12` to `Clc1ccccc1C1OCCCO1`, the growth inhibition rises from 6.85% to 15.1%.

Compared with `Fc1ccc(C(Nc2nncs2)Nc2nncs2)c(F)c1`, `CCCNCc1cccc2ccnc(C)c12` is higher in growth inhibition: -13.8% for the first, 9.6% for the second.

Compared with `CCC(C)(CCC(C)C)c1ccncc1` (stereo not given), `COc1ccc(NC(=O)CC#N)cc1` is lower in growth inhibition: 9.3% for the first, 1.6% for the second.

First: O=C(O)CCCCCN1C(=O)c2cccc([N+](=O)[O-])c2C1=O
Second: O=C(Nc1ccc(C(F)(F)F)cc1[N+](=O)[O-])C(=O)C1NC(=S)NC1=O (stereo not given)
The growth inhibition of the first is lower: 10% for the first, 12.1% for the second.

Going from `CC(OP(=O)(O)O)C(N)C(=O)O` (stereo not given) to `NC(N)=NS(=O)(=O)c1ccc(NC(=O)c2ccc(Cl)c3c(Nc4ccc(S(=O)(=O)N=C(N)N)cc4)c4ccccc4nc23)cc1`, the growth inhibition rises from -34% to 31.6%.

Compared with `O=S1(=O)C=CC(N/N=C/c2cc(Cl)cc(Cl)c2)=C1`, `COc1cccc(N=Cc2ccc(C=Nc3cccc(OC)c3)cc2)c1` is lower in growth inhibition: 9.3% for the first, -9.1% for the second.

First: CCCCCCCCCCCCCCCO
Second: O=C1CCc2cc3c(cc21)CC1(Cc2cc4c(cc2C1)CCCC4)C3
The growth inhibition of the first is lower: -20.4% for the first, -8.8% for the second.

In the case of `CC(C)(C)NC(=O)Oc1ccc(-c2ccccc2)cc1Cl`, the growth inhibition is reported as 99.5% (active).
With `O=C(Nc1cccc2ccccc12)Oc1cccc2cccnc12` the growth inhibition was 96.9% (active).

Test: NCI Yeast Anticancer Drug Screen. Data for the sgs1 mgt1 strain (AID 161);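 note: 0% = growth of cultures given vehicle only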
Conditions: S. cerevisiae sgs1 mgt1 strain, at 50.0 µM, active compounds read high
In short: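 Mutant yeast exposed to compound; growth scored against vehicle-only wells.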

Compared with `Cn1c(=O)c2c(nc3sc4c(n32)C(=O)c2c(O)ccc(O)c2C4=O)n(C)c1=O`, `Cc1ccc(S(=O)(=O)ON2C(=O)c3cccc4cc([N+](=O)[O-])cc(c34)C2=O)cc1` is lower in growth inhibition: 51.5% for the first, 39.4% for the second.

Compared with `CCOC(=O)C1=C(Nc2ccc(Cl)cc2Cl)OC/C1=N\NS(=O)(=O)c1ccc(C)cc1`, `Cc1ccc(C)c(NC(=O)c2ccc([N+](=O)[O-])cc2)c1` is higher in growth inhibition: 1.2% for the first, 10% for the second.

Compared with `NC(=O)C12CC3CC(CC(Br)(C3)C1)C2`, `O=C(O)C1CCCC2C(O)CCC(O)C12` (stereo not given) is higher in growth inhibition: -8.25% for the first, -1.85% for the second.

Going from `CON(C)CCOC(=O)c1ccc([N+](=O)[O-])cc1` to `CC(C)CCC(C)(C)COC(=O)c1ccc([N+](=O)[O-])cc1` (tested in a mixture with another compound), the growth inhibition rises from -2.6% to 43.4%.

Going from `COc1cc(NCC2COc3c(ccc(OC)c3OC)C2=O)c([N+](=O)[O-])cc1OC` (stereo not given) to `COc1cc(Nc2nc3ccccc3nc2-c2cccs2)cc(OC)c1OC`, the growth inhibition rises from 8.15% to 29.6%.

Compared with `CCCCCCCSc1nc2ccc(N=Cc3ccccc3O)cc2s1`, `O=C(N/N=C/c1ccc(Cl)cc1Cl)c1ccccc1` is higher in growth inhibition: -16.9% for the first, -2.95% for the second.

Compared with `CCCOC(=O)C(O)Cc1ccccc1` (stereo not given), `O=C(CSc1nnc(Cc2ccccc2)o1)Nc1cccc([N+](=O)[O-])c1` is higher in growth inhibition: 5.95% for the first, 12.1% for the second.

First: CN(C)c1ccc(C(c2cc3c(cc2O)OCO3)N2CCN(C(c3ccc(N(C)C)cc3)c3cc4c(cc3O)OCO4)CC2)cc1 (stereo not given)
Second: O=C(OCCN1CCOCC1)C1C[C@@H](O)CN1C(=O)c1ccc2c(c1)OCO2 (stereo not given in full)
The growth inhibition of the first is higher: 28.9% for the first, 7.7% for the second.

First: C[n+]1ccc(/C=C/c2c[nH]c3ccccc23)cc1
Second: Cc1cccc[n+]1CC(=O)c1ccc(Cl)cc1
The growth inhibition of the first is higher: 3.6% for the first, 1.05% for the second.

Compared with `CC(C)(C)[N+](=O)[O-]`, `CCC(CC)=NNc1ccc([N+](=O)[O-])cc1[N+](=O)[O-]` is lower in growth inhibition: -10.7% for the first, -13.6% for the second.

First: CCOc1c(N=Nc2ccc(Cl)cc2)c(C)nn1C(N)=S
Second: CCn1c2ccccc2c2ccc(N=Nc3ccccc3)cc21
The growth inhibition of the first is lower: 12.2% for the first, 19.2% for the second.

First: C=CCCC1CC(OCC)OC(CCC=C)O1 (stereo not given)
Second: CCS(=O)CCO (stereo not given)
The growth inhibition of the first is higher: 1.25% for the first, -15.8% for the second.

Going from `O=c1oc(=O)c2ccccc2c2ccccc12` to `Clc1ccccc1C1OCCCO1`, the growth inhibition falls from -0.9% to -22.4%.

First: Fc1ccc(C(Nc2nncs2)Nc2nncs2)c(F)c1
Second: CCCNCc1cccc2ccnc(C)c12
The growth inhibition of the first is higher: 12.6% for the first, 0.45% for the second.

First: CCC(C)(CCC(C)C)c1ccncc1 (stereo not given)
Second: COc1ccc(NC(=O)CC#N)cc1
The growth inhibition of the first is lower: -0.05% for the first, 15.8% for the second.

Going from `O=C(O)CCCCCN1C(=O)c2cccc([N+](=O)[O-])c2C1=O` to `O=C(Nc1ccc(C(F)(F)F)cc1[N+](=O)[O-])C(=O)C1NC(=S)NC1=O` (stereo not given), the growth inhibition rises from 22.5% to 24.9%.

Going from `CC(OP(=O)(O)O)C(N)C(=O)O` (stereo not given) to `NC(N)=NS(=O)(=O)c1ccc(NC(=O)c2ccc(Cl)c3c(Nc4ccc(S(=O)(=O)N=C(N)N)cc4)c4ccccc4nc23)cc1`, the growth inhibition rises from -44.9% to 30.9%.

First: O=S1(=O)C=CC(N/N=C/c2cc(Cl)cc(Cl)c2)=C1
Second: COc1cccc(N=Cc2ccc(C=Nc3cccc(OC)c3)cc2)c1
The growth inhibition of the first is higher: 20.5% for the first, 11.1% for the second.

Going from `CCCCCCCCCCCCCCCO` to `O=C1CCc2cc3c(cc21)CC1(Cc2cc4c(cc2C1)CCCC4)C3`, the growth inhibition falls from -2.45% to -22.2%.

For `CC(C)(C)NC(=O)Oc1ccc(-c2ccccc2)cc1Cl`, the growth inhibition was 99.2% (active).
In the case of `O=C(Nc1cccc2ccccc12)Oc1cccc2cccnc12`, the growth inhibition is reported as 97.5% (active).
